Mdm2 MdmX PPI – inhibitors of human Mdm2/MdmX interaction. SaOS-2 split-luciferase Mdm2/MdmX complementation, luminescence. inhibition, % at 8 µM. 330,000 compounds, 3% hits. AID 485346;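 active means inhibition of at least 50% at 8 µM in the primary screen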
Target sequence (O15151 whole entry, looked up): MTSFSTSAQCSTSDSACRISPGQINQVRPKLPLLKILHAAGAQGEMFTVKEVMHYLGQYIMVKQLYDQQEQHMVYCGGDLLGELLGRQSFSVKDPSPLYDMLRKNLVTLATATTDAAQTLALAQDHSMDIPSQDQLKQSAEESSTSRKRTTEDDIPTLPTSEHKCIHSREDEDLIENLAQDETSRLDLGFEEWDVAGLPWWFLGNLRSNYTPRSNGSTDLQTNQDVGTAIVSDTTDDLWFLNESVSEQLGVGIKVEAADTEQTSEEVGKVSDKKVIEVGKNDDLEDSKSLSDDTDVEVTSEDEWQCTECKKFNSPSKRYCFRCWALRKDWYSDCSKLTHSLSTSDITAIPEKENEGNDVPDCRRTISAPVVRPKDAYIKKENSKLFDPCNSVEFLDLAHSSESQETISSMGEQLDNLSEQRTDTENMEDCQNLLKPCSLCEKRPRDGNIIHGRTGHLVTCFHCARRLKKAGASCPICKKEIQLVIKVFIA
Target sequence (Q00987 whole entry, looked up): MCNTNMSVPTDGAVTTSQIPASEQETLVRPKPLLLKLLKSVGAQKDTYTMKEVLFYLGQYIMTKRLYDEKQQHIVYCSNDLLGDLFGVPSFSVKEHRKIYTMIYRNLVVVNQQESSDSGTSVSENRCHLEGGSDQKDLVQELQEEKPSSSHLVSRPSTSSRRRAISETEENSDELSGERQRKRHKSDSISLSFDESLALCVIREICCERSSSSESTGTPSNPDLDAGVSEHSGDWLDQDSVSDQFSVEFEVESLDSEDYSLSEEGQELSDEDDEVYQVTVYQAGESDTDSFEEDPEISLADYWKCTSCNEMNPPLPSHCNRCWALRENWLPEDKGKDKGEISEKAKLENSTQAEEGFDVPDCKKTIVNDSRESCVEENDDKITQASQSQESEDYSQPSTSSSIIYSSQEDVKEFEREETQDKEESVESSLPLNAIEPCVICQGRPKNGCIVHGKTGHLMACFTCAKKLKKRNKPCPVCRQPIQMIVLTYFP
MPTP inh – blocks calcium-induced mitochondrial swelling; isolated mouse mitochondria, Ca2+ swelling absorbance, 30 min; inhibition, % at 10 µM; 360,000 compounds, 1.4% hits;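 active means inhibition of 50% or more, scaled per plate between neutral and stimulator controls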
Gli-Sufu antag – blocks Gli-Sufu signaling in a luciferase reporter. AID 588413. Sufu-KO-LIGHT fibroblasts, Gli luciferase reporter luminescence. inhibition, % at 5 µM. 340,000 compounds, 0.74% hits;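 active means inhibition above about 55%, limit read from the data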
CSC inhib – blocks cancer stem cells. inhibition, % at 7.5 µM. cancer stem cell-like cells viability, luminescence. 300,000 compounds, 1.1% hits; in the data active means inhibition above about 75%; tested in HMLE shEcad cells
GRIN3A LBD mod – NR3A (human) ligand-binding domain modulation; NR3A LBD differential scanning fluorimetry, Tm shift; 0% = protein alone, 100% = glycine-bound protein; 340,000 compounds, 2.5% hits; Tm shift relative to glycine control, % at 25 µM;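 active means melting temperature shift of at least 10% of the positive control shift, at one fixed dose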
Beta apoptosis – blocks beta cell apoptosis; INS-1E cytokine-induced death, ATP luminescence, 48 h; percent of positive-control rescue, neutral wells zero; protection from apoptosis, % (concentration not given with the values); 300,000 compounds, 0.8% hits;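 active means Every replicate reaches about 75%, or at least half do and their mean reaches it too, limit read from the data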;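 further: higher means more ATP so stronger rescue from cytokine killing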
Hits are given with their value; n = inactive; x = no result shown. Only some compounds are listed: those with a hit (about 6.6% of all), similar ones and a draw of the others.

SMILES	Mdm2 MdmX PPI	MPTP inh	Gli-Sufu antag	CSC inhib	GRIN3A LBD mod	Beta apoptosis
O=C(COCc1cc(-c2ccc3c(c2)OCO3)on1)N1CCN(c2cccc(C(F)(F)F)c2)CC1	n	n	n	119	n	n
CCCCNC(=O)Nc1ccccn1	n	n	n	n	12	n
COc1ccc(CCNC(=O)/C(C#N)=C/c2ccc(OCC(=O)NCC3CCCO3)cc2)cc1OC (stereo unspecified)	n	n	n	n	14	n
Cc1ccc(/C=N\NC(=O)C2CC(=O)N(c3ccccc3)C2)o1 (stereo unspecified)	n	n	n	n	n	x
CCOc1ccc(N/C(SCc2cccc([N+](=O)[O-])c2)=C(/C#N)C(N)=O)cc1	n	n	n	n	n	n
COc1ccc(NC(=O)Nc2ccccc2F)cc1Cl	n	n	n	n	20	n
Cc1cc(SCC(=O)Nc2ccccc2)n2ncc(-c3ccccc3)c2n1	n	n	n	n	32	n
COc1ccc(Cl)cc1NC(=O)c1cc(-c2ccc(C)cc2O)n[nH]1	n	n	n	n	12	n
COc1cc(/C=N/NC(=O)c2ccccc2)ccc1O	n	n	n	n	n	n
Cc1ccc(S(=O)(=O)NCC(c2ccco2)N2CCc3ccccc32)cc1 (stereo unspecified)	n	n	n	n	15	x
CCN(CC)c1ccc(C=N/C(C#N)=C(\N)C#N)cc1	n	n	n	n	26.9	n
Cc1nc(N)nc(N)c1-c1ccc([N+](=O)[O-])cc1	x	n	n	x	n	x
O=C(COc1ccccc1Br)c1ccc(O)cc1O	n	n	n	n	21	n
COc1ccc(OC2(C)CCN(Cc3ccccc3OC(F)F)C2)cc1 (stereo unspecified)	x	n	x	x	x	x
O=C(OCCO)c1c(-c2ccccc2)oc2c1C(OCCO)CCC2 (stereo unspecified)	x	n	x	x	x	x
CSc1nc(Oc2ccc(F)cc2F)cc(C(F)(F)F)n1	n	n	n	n	n	n
CC(C)Oc1ccc(C(=O)Nc2ccc(Cl)c(S(=O)(=O)Nc3ccc(Cl)cc3)c2)cc1	n	n	n	n	20	n
CN(Cc1ccccc1Cl)C(=O)CCNC(=O)c1ccco1	n	n	n	x	n	x
CC(C)c1ccc(NC(=O)Cn2nnc(C(=O)NCc3ccco3)c2N)cc1	n	n	n	n	12	n
CC1ON=C(c2ccccn2)N(Cc2ccc(S(C)(=O)=O)cc2)C1=O (stereo unspecified)	x	n	x	x	x	x
S=C(Nc1ccccc1Cl)N1CCCC(c2ccccc2)=N1	n	n	n	84	n	n
C/C(=N/NC(=O)CNC(=O)/C=C/c1ccccc1)c1ccco1	n	n	n	n	n	n
O=C(Nc1ccc(Cl)cn1)Nc1ccc(Cl)cn1	n	n	n	n	29	n
O=C(Nc1cccc(Cl)c1N1CCCC1)c1ccc(Br)o1	n	n	n	n	n	n
N#C/C(=C/c1ccc(N2CCCCC2)o1)C(=O)Nc1ccc(Cl)cc1	n	n	n	x	12	n
SMILES	Mdm2 MdmX PPI	MPTP inh	Gli-Sufu antag	CSC inhib	GRIN3A LBD mod	Beta apoptosis
Cc1ccc(N=Nc2c(O)ccc3n[nH]nc23)cc1	x	n	n	n	13	99
COc1cccc(NC(=O)[C@@H]2CCCN2C(=O)[C@@H]2Cc3ccccc3CN2C(=O)OC(C)(C)C)c1	n	n	n	n	n	n
COc1cc(/C=C(\C#N)C(=O)NCC2CCCO2)ccc1OCC(=O)O (stereo unspecified)	n	n	n	n	n	n
CCOc1ccc(N2C(=O)Nc3ccc(Br)cc3C2(O)C(=O)NCCCN(C)C)cc1 (stereo unspecified)	n	n	n	n	12	n
O=C1c2ccc3c4c(ccc(c24)C(=O)N1NC(=O)C(F)(F)F)CC3	n	n	n	n	n	n
COc1ccc2nc(Nc3ccccc3OC)sc2c1	n	n	n	n	19	n
CCN(CC)S(=O)(=O)c1cccc(C(=O)N/N=C(\C)c2cccs2)c1	n	n	n	n	n	n
O=C(N/N=C/c1cc([N+](=O)[O-])ccc1O)C1CC1	n	n	n	n	n	n
COc1ccc(S(=O)(=O)N2CCN(c3c(C)cccc3C)CC2)cc1OC	n	n	n	n	n	n
CC1CCN(c2ccc(C(=O)Nc3ccc4c(c3)OCO4)cc2[N+](=O)[O-])CC1	n	n	n	78	n	n
CN(C(=O)c1ccncc1)c1ccccc1	n	n	n	n	11	n
CCCCCn1c(CN2CCN(C(=O)OCC)CC2)nc2c1c(=O)n(C)c(=O)n2C	n	n	n	n	x	n
N#C/C(=C/c1ccc(Br)s1)C(=O)NCCc1c[nH]c2ccccc12	n	n	n	n	23	n
CCCCCCn1c(N2CCN(c3cccc(Cl)c3)CC2)nc2c1c(=O)[nH]c(=O)n2C	n	n	n	n	14	n
COc1cc(NC(=O)Nc2nnc([C@H]3C[C@H](O)[C@@H](CO)O3)s2)cc(OC)c1OC	x	n	x	x	x	x
CN(C)c1ccc(C(=O)NCc2ccc3c(c2)CCO3)cc1	n	n	n	n	10.3	n
COc1ccccc1NC(=O)Cn1cnc2sc(C)c(S(=O)(=O)N3CCCCC3)c2c1=O	n	n	n	n	n	n
COc1cc(CN2CCCC(N3CCc4ccccc4C3)C2)c(Cl)cc1O (stereo unspecified)	n	n	n	n	n	n
O=C(CSc1nc2[nH]c(=O)cc(O)c2s1)Nc1cc(Cl)cc(Cl)c1	n	n	n	n	n	n
COc1ccc(NC2=CC(=O)CC(C)(C)C2)cc1	n	n	n	n	15	x
Cc1ccc(C(=O)CSc2nc(-c3ccccc3)ccc2C#N)cc1	n	n	n	84	n	n
C/C(=N\NC(=O)c1cccc(S(=O)(=O)Nc2cccc(Cl)c2)c1)c1cccs1	n	n	n	n	14	n
Cc1cc(C)c(S(N)(=O)=O)c(C)c1N(C)S(=O)(=O)c1ccc(Cl)cc1	n	n	n	n	n	n
CN(Cc1cccc(C(F)(F)F)c1)C(=O)[C@H]1O[C@@H](n2ccc(N)nc2=O)[C@H](O)[C@@H]1O	x	n	x	x	x	x
Cn1nnc2cc(NC(=O)Nc3cccc(Cl)c3)ccc21	n	n	n	n	27	n
SMILES	Mdm2 MdmX PPI	MPTP inh	Gli-Sufu antag	CSC inhib	GRIN3A LBD mod	Beta apoptosis
O=C(NCCCn1ccnc1)c1ccc(-c2ccccc2)cc1	n	n	n	n	n	97
COc1ccc(-c2cc3ccccc3[nH]2)cc1	n	n	n	n	14	n
Cc1ccc(O)c(-c2cc(-c3ccccc3F)[nH]n2)c1	n	n	n	x	n	n
Cn1c2ccccc2c(=O)c2ccc(C#CC3(N)CCCCC3)cc21	n	n	n	n	n	n
O=C(c1ccc2c(c1)OCO2)N1CCC(Cc2ccccc2)CC1	n	n	n	n	n	n
CCOC(=O)c1sc(N)nc1-c1ccccc1	n	n	n	n	n	x
COc1cc(-c2nn3c(-c4ccccc4)nnc3s2)cc(OC)c1OC	n	n	n	n	n	n
Cc1cc(NC(=O)Nc2ccc3c(ccn3C)c2)sn1	n	n	n	n	17.2	n
CSc1nsc(/C=C/Nc2ccc(O)cc2C)c1C#N	n	n	n	n	n	n
Nc1nc(Nc2ccccc2)nc(N2CCOCC2)c1[N+](=O)[O-]	n	n	n	n	n	n

Screening results as filed in PubChem BioAssay.
